PubChem BioAssay (NCATS)
Unmarked numbers belong to inactive results. Records with an inconclusive call do not appear. A call without a number means that no potency is given here. The source made the active and inactive calls. Unless noted, the call rests on the fitted dose curve; in most records, active means well fitted curve in the direction sought with a large enough effect; inconclusive means small, poorly fitted or top-dose-only effect, or another doubt; inactive means no such curve, though single readings can be large; an effect the other way counts as inactive or inconclusive.

Experiments:
[1] = Cell Viability - BJ (AID 421; calls by dose curve;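 further: potency means the concentration at half of the fitted maximal effect; cells exposed to compound for 40 hours at 37 °C before readout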); details: BJ fibroblast viability, qHTS
Outline: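 Cytotoxicity as drop in intracellular ATP (CellTiter-Glo, 20 min RT) after 40 hr compound exposure of BJ fibroblasts at 37 °C. Titrations scaled between DMSO and 100 uM tamoxifen, Hill-fitted for AC50.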

[2] = Cell Viability - Mesenchymal (AID 546); details: mesenchymal cells viability, qHTS; series mostly up to 91.7 µM;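 further: cells exposed to compound for 40 hours before reading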
Outline: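 Human kidney mesenchymal cells from normal renal glomeruli, 1000 cells/well, rested 5 hr at 37 °C, then treated 40 hr at 37 °C in complete medium. Cellular ATP read by CellTiter-Glo luminescence; AC50 from Hill-equation fits.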

[3] = Cellular Toxicity (caspase-3) HepG2 (AID 654); details: HepG2 caspase-3 activation, luminescence, 0% = DMSO only, 100% = tamoxifen; series mostly up to 92.2 µM;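 further: cells exposed to compound for 16 hours before reading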
Outline: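 Cells plated 5 hr at 37 °C, compound added, incubated 16 hr at 37 °C. Caspase-Glo 3/7 reagent followed, 20 min at room temperature, then luminescence read. Activation scored as signal increase; AC50 from Hill fit.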

[4] = Cellular Toxicity (caspase-3) HUV-EC-C (AID 656); details: HUV-EC-C cells, caspase-3 activation (apoptosis), vehicle = 0, 100 µM tamoxifen = 100%; series mostly up to 92.2 µM
Outline: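 Luminescent caspase-3/7 activation (aminoluciferin substrate cleavage) in HUV-EC-C cells after 16 hr compound exposure, 37°C. Signal normalized to DMSO basal and 100 uM tamoxifen as 100%; AC50 from concentration-response fitted with the Hill equation.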

[5] = Cellular Toxicity (caspase-3) BJ (AID 658); details: BJ fibroblasts, luminescence, normalized: DMSO 0%, staurosporine 100%; series mostly up to 91.7 µM;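 further: cells exposed to compound for 16 hours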
Outline: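 BJ human foreskin fibroblasts, 1000 cells/well, treated 16 hours at 37 °C in complete medium; caspase 3/7 activity by Caspase-Glo luminescence after 1 hr at room temperature. Normalized to DMSO and 10 uM staurosporine; AC50 from Hill fits.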

[6] = Cellular Toxicity (caspase-3) MRC-5 (AID 659); details: MRC-5 cells, luminescence, normalized: DMSO 0%, 10 µM staurosporine 100%; series mostly up to 91.7 µM
Outline: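 MRC-5 human normal lung fibroblasts, 1500 cells/well, treated 16 h at 37 °C in complete medium. Caspase 3/7 measured by Caspase-Glo luminescence after 1 h at room temperature. Normalized to DMSO and 10 uM staurosporine; AC50 from Hill fit.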

[7] = Cellular Toxicity (caspase-3) SK-N-SH (AID 661); details: SK-N-SH caspase-3 activation, qHTS; series mostly up to 91.7 µM;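 further: cells exposed to compound for 16 hours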
Outline: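 Human neuroblastoma SK-N-SH, 1500 cells/well, 5 hr pre-incubation, then compound 16 hr, 37 °C. Caspase-Glo 3/7 reagent, 1 hr RT, luminescence. Norm. to DMSO/10 uM staurosporine; Hill-fit AC50.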

[8] = Cellular Toxicity (caspase-3) Hek293 (AID 664); details: HEK293 caspase-3 activation, DMSO = 0%, 100 µM tamoxifen = 100%; at 92.2 µM (top of the series);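 further: cells exposed to compound for 16 h at 37 °C before readout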
Outline: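 Cells plated, 5 hr at 37 °C; compounds added; 16 hr at 37 °C; Caspase-Glo 3/7 reagent, 20 min RT; luminescence read. Activation expressed relative to DMSO and 100 uM tamoxifen, AC50 by Hill model.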

[9] = MultiTox-Fluor Cytotoxicity Assay - LYMP1-001 - Dead Cells (AID 946); details: LYMP1-001 lymphoblastoid cells, dead-cell protease fluorescence; series mostly up to 92.2 µM
Outline: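 Cytotoxicity as increased dead-cell protease fluorescence (bis-AAF-R110, 485/520 nm), read 60 min after MultiTox-Fluor reagent. Human lymphoblastoid line exposed 16 h; Hill-fitted AC50, with DMSO as 0% and 15 uM tetraoctylammonium bromide as 100%.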

[10] = Cell Viability - LYMP1-002 - Assay at 16 hr (AID 948); details: LYMP1-002 lymphoblastoid cell viability; series mostly up to 92.2 µM
Outline: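 LYMP1-002 human lymphoblastoid cells, 2500/well; 5 hr 37 C; cpd 16 hr 37 C; CellTiter-Glo 30 min RT; luminescence (ATP). Concentration-response, Hill-fit AC50. Pos ctrl tetraoctylammonium bromide.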

[11] = MultiTox-Fluor Cytotoxicity Assay - LYMP1-002 - Live Cells (AID 955); details: LYMP1-002 lymphoblastoid live-cell protease fluorescence viability; series mostly up to 46.1 µM;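 further: cells exposed to compound for 16 hours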
Outline: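 Read-out is live-cell protease activity (cell-permeant GF-AFC substrate, fluorescence Ex/Em=405/510), where a decrease indicates acute toxicity. Human lymphoblastoid cells were treated 16 hours at 37 C in a concentration series, and AC50 values came from standard Hill modelling.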

[12] = MultiTox-Fluor Cytotoxicity Assay - LYMP1-003 - Dead Cells (AID 961); details: LYMP1-003 lymphoblastoid cells, dead-cell protease fluorescence; series mostly up to 92.2 µM; further: nearly all actives have a fitted effect of over 70% in size
Outline: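 Dead-cell protease release, detected as bis-AAF-R110 fluorescence at 485/520 nm, was measured in LYMP1-003 cells after 16 h compound treatment at 37 C. AC50 values came from Hill-modeled qHTS curves normalized to DMSO (0%) and 15 uM tetraoctylammonium bromide (100%).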

[13] = MultiTox-Fluor Cytotoxicity Assay - LYMP1-003 - Live Cells (AID 962); details: LYMP1-003 lymphoblastoid cells, MultiTox-Fluor live-cell protease fluorescence; series mostly up to 92.2 µM;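 further: cells exposed to compound for 16 hours at 37 °C; cytotoxic hits lower the live-cell protease signal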
Outline: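 qHTS, 1536-well; 2500 cells/well LYMP1-003; 5 hr 37 C settle; cpd 16 hr 37 C; MultiTox-Fluor reagent 60 min RT; live-cell protease fluor. 405/510; Hill-fit AC50; tetraoctylammonium bromide pos. ctrl.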

[14] = Cell Viability - LYMP1-003 - Assay at 24 hr (AID 963); details: LYMP1-003 lymphoblastoid cell viability; series mostly up to 92.2 µM
Outline: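 Cells seeded at 2500/well, 5 hr at 37 C; compounds added; 24 hr at 37 C; CellTiter-Glo added, 30 min room temperature; luminescence read. Decrease in ATP taken as cytotoxicity, AC50 from Hill modelling.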

[15] = Cell Viability - LYMP2-003 (AID 965); details: LYMP2-003 lymphoblastoid cell viability; series mostly up to 92.2 µM;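 further: cells exposed to compounds for 24 h before reading; nearly all actives have a fitted effect of over 50% in size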; further: potency means the concentration at half of the fitted maximal effect
Outline: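 CellTiter-Glo luminescence (cellular ATP) after 24 h compound exposure at 37 C in complete medium; 2500 cells/well, 5 h settling beforehand. Concentration-response fitted to standard Hill equation for AC50. Tetraoctylammonium bromide served as positive control.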

[16] = Cell Viability - LYMP2-025 (AID 976); details: LYMP2-025 lymphoblastoid cell viability; series mostly up to 92.2 µM
Outline: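 Seed 2500 LYMP2-025 cells/well; 5 hr at 37 C; add compound; 24 hr at 37 C; add CellTiter-Glo; 30 min RT; read luminescence. AC50 from Hill-modelled concentration-response.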

[17] = Cell Viability - LYMP2-016 (AID 984); details: LYMP2-016 lymphoblastoid cell viability, qHTS; series mostly up to 92.2 µM;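 further: cells exposed to compound for 24 hours at 37 °C; nearly all actives have a fitted effect of over 55% in size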; further: potency means the concentration at half of the fitted maximal effect
Outline: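 qHTS, 1536-well: 2500 LYMP2-016 cells/well, 5 hr 37 C, compound added, 24 hr 37 C, CellTiter-Glo 30 min RT, luminescence. Tetraoctylammonium bromide positive control. AC50 via Hill fit.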

[18] = Cell Viability - LYMP2-026 (AID 989); details: LYMP2-026 lymphoblastoid cell viability, qHTS; series mostly up to 92.2 µM; further: nearly all actives have a fitted effect of over 50% in size
Outline: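 Luminescent ATP signal (CellTiter-Glo, 30 min room temperature) measures viable lymphoblastoid cells after 24 hr compound treatment at 37 C. Decreased ATP reflects acute toxicity; AC50 values come from Hill-equation modeling.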

[19] = qHTS Assay for Identification of Small Molecule Inducers of Hypoxia Response (AID 2120; active means well fitted curve in the direction sought with a large enough effect in the signal ratio, with a control signal flat, not every such curve was filed as active; the % refers to the signal ratio); details: hypoxia response reporter cells, beta-lactamase ratio readout; series mostly up to 104 µM
Outline: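 ME-180 HRE-bla cells plated in Opti-MEM/0.5% dialyzed FBS, rested 4-5 h, then dosed with compound titrations by pin tool. After 17 h at 37 degrees C, CCF4 dye loaded 2.5 h at RT; 460/530 nm ratio gave %Activity and AC50.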

[20] = molecular target: Peroxisome proliferator-activated receptor alpha (Homo sapiens) (UniProt Q07869); test: qHTS assay for small molecule agonists of the peroxisome proliferator-activated receptor alpha (PPARalpha) signaling pathway (AID 651778); details: PathHunter PPARalpha complementation, chemiluminescence, 6 h; hits give high values
Outline: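 Enzyme-fragment complementation assay in which ligand-bound PPARalpha translocates and forms an active enzyme that generates chemiluminescence. Cells were plated overnight, exposed to compound for 6 hr at 37 C, and then given detection reagent for 60 min at room temperature.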

Peroxisome proliferator-activated receptor alpha (Homo sapiens), sequence (Q07869 whole entry, looked up, the tested form may be a part): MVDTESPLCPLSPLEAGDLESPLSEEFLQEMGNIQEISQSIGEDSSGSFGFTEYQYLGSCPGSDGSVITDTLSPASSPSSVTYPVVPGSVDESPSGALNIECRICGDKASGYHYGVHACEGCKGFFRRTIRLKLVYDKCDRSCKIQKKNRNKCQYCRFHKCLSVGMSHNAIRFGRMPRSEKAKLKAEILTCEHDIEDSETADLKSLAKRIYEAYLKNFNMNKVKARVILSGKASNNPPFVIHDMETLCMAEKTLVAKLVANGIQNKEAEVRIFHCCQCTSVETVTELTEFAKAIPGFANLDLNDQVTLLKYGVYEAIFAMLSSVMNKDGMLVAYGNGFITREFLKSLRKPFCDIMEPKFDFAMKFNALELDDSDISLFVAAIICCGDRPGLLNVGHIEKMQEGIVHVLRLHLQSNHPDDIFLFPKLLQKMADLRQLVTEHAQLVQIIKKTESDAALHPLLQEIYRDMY

Compound | Potency [1] | Potency [2] | outcome [3] | outcome [4] | outcome [5] | outcome [6] | Potency [7] | caspase-3 activation [8] | outcome [9] | outcome [10] | outcome [11] | Potency [12] | outcome [13] | outcome [14] | Potency [15] | Potency [16] | Potency [17] | Potency [18] | Potency [19] | max response [20]
CCCC[N+](=O)[O-] | > 92 µM | inactive | inactive | inactive | inactive | inactive | inactive | 23.2% | inactive | inactive | inactive | inactive | inactive | inactive | inactive | inactive | inactive | inactive | inactive | 1.08%
Nc1cc(Cl)ccc1O | > 92 µM | inactive | inactive | inactive | inactive | inactive | inactive | 4.86% | inactive | inactive | inactive |  | inactive | inactive | inactive | inactive | inactive | inactive | inactive | 0.902%
CCCCC(CC)COC(=O)c1ccc(C(=O)OCC(CC)CCCC)c(C(=O)OCC(CC)CCCC)c1 (configuration not stated) | > 92 µM | inactive | inactive | inactive | inactive | inactive | inactive | 16.8% | inactive | inactive | inactive | inactive | inactive | inactive | inactive | inactive | inactive | inactive | inactive | -3.57%
N#CC(Cl)(Cl)Cl | > 92 µM | inactive | inactive | inactive | inactive | inactive | inactive | 1.68% | inactive | inactive | inactive | inactive | inactive | inactive | inactive | inactive | inactive | inactive | inactive | 9.56%
CN(C)c1ccc(N)cc1 | 28.3 µM (active) | inactive | inactive | inactive | inactive | inactive | inactive | 2.4% | inactive |  |  |  |  |  | 50.1 µM (active) |  | 79.4 µM (active) |  | inactive | 11.3%
